In PubChem BioAssay:

assay: small-molecule microarray binders of probe aCHRDL2, primary screen, biochemical, biotinylated probe, 635/667 nm fluorescence (AID 1100); conditions: higher = more signal

Point of comparison: O=C(O)[C@H](Cc1ccccc1)n1cc(-c2ccccn2)nn1, composite z-score -0.323. Against it:
- COC(=O)c1c(CC[C@@H](CO)NC(=O)N[C@H](Cn2cc(-c3ccccc3C)nn2)C(C)C)oc(C(C)=O)c1C(=O)OC — higher, -0.076
- COc1ccc(NN2C(C(O)c3ccco3)C=CC3C(=O)N(C4CCCCC4)C(=O)C32)cc1 (stereo not given) — higher, 0.689
- Cc1c(NC(=O)/C(C#N)=C/C=C/c2ccc(N(C)C)cc2)c(=O)n(-c2ccccc2)n1C — higher, 0.294
- CN1C2C=C(CCCO)C(C3C(=O)N(C(N)=O)C(=O)C32)C1c1cccs1 (stereo not given) — higher, 0.492
- CC(C)CNC(=O)[C@@]1(c2ccc([N+](=O)[O-])cc2)CC(=O)N(C2CCCCC2)[C@@H]1c1ccc(CO)cc1I — higher, 0.641
- COCCOC(=O)N1C(=O)[C@@]2(c3cc(C#CC4(O)CCCCCC4)ccc31)[C@H](C(N)=O)[C@H]1C(=O)O[C@H](c3ccccc3)[C@H](c3ccccc3)N1[C@@H]2c1ccc(O)cc1 — higher, -0.0074
- COC(=O)[C@@]1(Cc2ccccc2)[C@H]2c3cc(C(=O)N4CCCC4)n(Cc4cc(F)cc5c4OCOC5)c3C[C@H]2CN1C(=O)c1ccccc1 — higher, 1.1
- CCOC(=O)C[C@H]1[C@H](OC(=O)c2ccccc2-c2ccccc2)[C@@H](NC(=O)CC(C)C)c2cc(OCCCO)ccc2N1C(=O)c1ccc2ccccc2n1 — higher, -0.187
- C=CCN1Cc2ccccc2C[C@@]2(N=C(c3ccc(OCCCO)cc3)O[C@H]2c2ccccc2)C1=O — higher, 0.512
- COCCOC(=O)N1C(=O)[C@@]2(c3cc(C#CC4(O)CCCCCC4)ccc31)[C@H](C(=O)N1CCCCCCC1)[C@H]1C(=O)O[C@H](c3ccccc3)[C@H](c3ccccc3)N1[C@@H]2c1ccc(OCCO)cc1 — higher, 1.45
- CN1C(=O)C2C=CC(C(O)c3c(F)cccc3Cl)N(Nc3ccccc3)C2C1=O (stereo not given) — higher, 0.92
- CCCC=C(CCC)[C@@H](NP(=O)(c1ccccc1)c1ccccc1)c1ccc(C(F)(F)F)cc1 — higher, 0.333
- O=C1O[C@@H](c2ccccc2)[C@@H](c2ccccc2)N2[C@@H](c3ccc(O)cc3)[C@]3(C(=O)Nc4ccc(C#CCCO)cc43)[C@@H](C(=O)NC[C@H](O)c3ccccc3)[C@H]12 — higher, 0.785
- CCN(CC)c1ccc(N2CC=CC34O[C@@H]5/C=C\CCC(C)OC(=O)C5[C@H]3C(=O)N(CCO)[C@@H]4C2=O)cc1 (stereo not given in full) — higher, 0.477
- Cc1ccc(S[C@]2(C(=O)NCCN3CCOCC3)CC(=O)N(Cc3ccccc3C(F)(F)F)[C@@H]2c2ccc(CO)cc2I)cc1 — higher, 0.93
- C=CCNC(=O)[C@@H]1[C@H]2C(=O)O[C@H](c3ccccc3)[C@H](c3ccccc3)N2[C@H](c2ccc(OCCO)cc2)[C@@]12C(=O)N(C(=O)OCCOC)c1ccc(C#CC3=CCCCC3)cc12 — higher, -0.112
- COC(=O)[C@@]1(Cc2ccccc2)[C@H]2c3cc(C(=O)N4CCCC4)[nH]c3C[C@H]2CN1C(=O)c1ccccc1 — higher, 0.91
- C=CCOC(=O)[C@@H]1[C@H]2C(=O)O[C@H](c3ccccc3)[C@H](c3ccccc3)N2[C@H](c2ccc(OCCOC(=O)[C@H]3C[C@H]4C(=O)N[C@@H](CCCC[N+](C)(C)C)C(=O)N4[C@H]3c3ccc(O)cc3)cc2)[C@@]12C(=O)Nc1ccc(I)cc12 — higher, -0.248
- COc1c(C)cc(-c2cc3c(c(Cc4ccccc4)n2)[Si](C(C)C)(C(C)C)OC3)cc1C — higher, -0.313
- COCCOC(=O)N1C(=O)[C@@]2(c3cc(C#CC4(O)CCCCCC4)ccc31)[C@H](c1ccccc1OCCO)N1[C@H](c3ccccc3)[C@H](c3ccccc3)OC(=O)[C@H]1[C@@H]2C(N)=O — higher, 0.0813
- CC(C)C(O)C1C=CC2C(=O)N(C)C(=O)C2N1Nc1ccccc1 (stereo not given) — higher, 0.598
- CC(=O)N1Cc2ccccc2C[C@]2(N=C(c3ccc(OCCCO)cc3)O[C@@H]2c2ccccc2)C1=O — higher, 1.05
- CCOC(=O)[C@@H]1[C@@H]2C(=O)N(CC)C(=O)[C@@H]2C[C@@H]1Sc1ccccc1 — higher, 0.0774
- O=C1OCCC=C[C@H]2OC34C=CCN(c5ccc(Cl)cc5)C(=O)[C@H]3N(CCCCCO)C(=O)[C@@H]4C12 (stereo not given in full) — higher, 0.255
- COc1ccc(CCNC(=O)[C@@]2(Sc3ccc(C)cc3)CC(=O)N(Cc3cc(C(F)(F)F)cc(C(F)(F)F)c3)[C@@H]2c2ccc(CO)cc2I)cc1 — higher, 0.901
- COC(=O)[C@@]1(Cc2ccc(OC)cc2)[C@H]2c3cc(C(=O)N4CCCC4)n(CCc4cc5ccccc5[nH]4)c3C[C@H]2CN1C(=O)c1ccccc1 — higher, 1.43
- COc1ccc(NN2C(C(O)c3ccccn3)C=CC3C(=O)N(C4CCCCC4)C(=O)C32)cc1 (stereo not given) — higher, 0.862
- CN(C)CCCCNC(=O)[C@H]1C[C@H]2C(=O)N[C@@H](CCCCN(C)C)C(=O)N2[C@H]1c1cccc(OCCO)c1 — lower, -0.434
- CC(C)(C)OC(=O)CC[C@]1(C(=O)O)N=C(c2ccc(OCCCO)cc2)O[C@H]1c1ccccc1 — higher, 0.542
- COCCOC(=O)N1C(=O)[C@@]2(c3cc(C#Cc4ccc(OC)cc4)ccc31)[C@H](C(=O)NC[C@H](O)c1ccccc1)[C@H]1C(=O)O[C@H](c3ccccc3)[C@H](c3ccccc3)N1[C@@H]2c1ccc(O)cc1 — higher, 0.234
- C[C@]1(C(=O)NC2CC2)c2ccccc2C(=O)N(Cc2ccc(OC(F)(F)F)cc2)[C@H]1c1ccc(CO)cc1 — higher, 0.755
- C=CC[C@@]1(C(=O)O)N=C(c2ccc(OCCCO)cc2)O[C@@H]1c1ccccc1 — higher, 0.584
- COC(=O)C1(Cc2ccccc2)C=C2C(=C(C(C)C)C(=O)C2C)CN1 (stereo not given) — higher, 1.36
- COc1ccc(C#Cc2ccc3c(c2)[C@]2(C(=O)N3)[C@H](C(=O)N3CCc4cc(OC)c(OC)cc4C3)[C@H]3C(=O)O[C@H](c4ccccc4)[C@H](c4ccccc4)N3[C@@H]2c2ccc(O)cc2)cc1 — higher, -0.178
